Results reported in PubChem BioAssay (Tox21).
Inconclusive results are not listed. Calls of active or inactive are those of the source. Unless noted, the call rests on the fitted dose curve; in most records, active means well fitted curve in the direction sought with a large enough effect in the repeat runs; inconclusive means weak or mixed curves; inactive means no such curve, though single readings can be large; an effect the other way counts as inactive or inconclusive.

Assays:
[1] = qHTS assay to identify small molecule antagonists of the vitamin D receptor (VDR) signaling pathway - cell viability counter screen (AID 743225); further: nearly all actives have a fitted effect of over 50% in size
Summary of the method: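 Read-out: CellTiter-Glo luminescence measured 30 min after reagent addition at room temperature. Cells were VDR-bla HEK 293T exposed 16 h at 37C, 5% CO2, to compound with 3 nM final calcitriol agonist.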

[2] = qHTS assay to identify small molecule agonists of the NFkB signaling pathway (AID 1159509; active means well fitted curve in the direction sought with a large enough effect in the signal ratio in the repeat runs, not every such curve was filed as active; the % refers to the signal ratio; further: series mostly up to about 61 µM)
Summary of the method: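 Agonist activity was read as beta-lactamase-driven FRET change (460 and 530 nm emission, 405 nm excitation) following 1.5 hr substrate loading at room temperature. Beforehand, ME-180 NFkB-bla reporter cells were treated with compounds for 5 hr at 37 C.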

[3] = qHTS assay to identify small molecule agonists of the NFkB signaling pathway - cell viability counter screen (AID 1159515; calls by dose curve; further: nearly all actives have a fitted effect of over 55% in size; further: potency means the concentration at half of the fitted maximal effect)
Summary of the method: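 Cells are seeded (2,000 NFkB-bla ME-180 per well), rested overnight, and dosed with DMSO-dissolved compounds for 5 hr at 37 C. Viability is then read by CellTiter-Glo luminescence after 30 min at room temperature.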

[4] = qHTS assay to identify small molecule agonists of the endoplasmic reticulum stress response signaling pathway (AID 1159516; active means well fitted activation curve with a large enough effect in the signal ratio in the repeat runs, not every such curve was filed as active; the % refers to the signal ratio)
Summary of the method: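 Cells are seeded at 1,500 per well and incubated overnight. Compounds in DMSO are added for 5 hr at 37 C, then beta-lactamase FRET substrate for 2 hr at room temperature, and fluorescence at 460 and 530 nm is measured.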

[5] = qHTS assay to identify small molecule antagonists of the retinoid-related orphan receptor gamma (ROR-gamma) signaling pathway - cell viability counter screen (AID 1159520); further: nearly all actives have a fitted effect of over 50% in size; further: potency means the concentration at half of the fitted maximal effect
Summary of the method: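 Tet-on ROR gamma CHO cells were given compounds for 2 hr, then doxycycline hyclate at 1 uM final, and incubated 16 hr at 37 C. Viability was measured as ATP content by CellTiter-Glo luminescence.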

[6] = biological target: Nuclear receptor ROR-gamma (Homo sapiens) (UniProt P51449); assay: qHTS assay to identify small molecule antagonists of the retinoid-related orphan receptor gamma (ROR-gamma) signaling pathway (AID 1159521; further: nearly all actives have a fitted effect of over 50% in size; further: potency means the concentration at half of the fitted maximal effect)
Summary of the method: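 CHO Tet-on RORγ, RORE-luc reporter. Cpd 2 h pre-incubation, then dox hyclate 1 uM final, 16 h, 37 C/5% CO2. ONE-Glo luminescence; decrease = antagonist.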

[7] = qHTS assay to identify small molecule agonists of the AP-1 signaling pathway - cell viability counter screen (AID 1159525; calls by dose curve; further: nearly all actives have a fitted effect of over 55% in size)
Summary of the method: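 Same-well cytotoxicity counter screen of the Tox21 10K library in ME-180 cells. The readout is ATP-dependent luminescence after 5 h compound treatment. Data are normalised to DMSO and tetra n-octyl ammonium bromide controls.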

[8] = qHTS assay to identify small molecule agonists of the AP-1 signaling pathway (AID 1159526; calls by dose curve)
[9] = qHTS assay to identify small molecule agonists of the RXR signaling pathway - cell viability counter screen (AID 1159529); further: series mostly up to about 77 µM; nearly all actives have a fitted effect of over 50% in size
Summary of the method: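 HEK 293T RXRa-bla cells, 2% CS-FBS; 5 h settle; cpd 16 h 37 C, 5% CO2; CellTiter-Glo 30 min RT, luminescence. Tetraoctyl ammonium bromide as positive control.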

[10] = qHTS assay to identify small molecule antagonists of the retinoid acid receptor (RAR) signaling pathway - cell viability counter screen (AID 1159551); further: nearly all actives have a fitted effect of over 35% in size; further: potency means the concentration at half of the fitted maximal effect
Summary of the method: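 Cells (C3RL4) are plated, incubated overnight, dosed with compound in DMSO, then given retinol at 1 uM final. After 6 h at 37 C, CellTiter-Glo is added and luminescence read following 30 min at room temperature.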

[11] = qHTS assay to identify small molecule antagonists of the retinoic acid receptor (RAR) signaling pathway (AID 1159552; further: nearly all actives have a fitted effect of over 50% in size; further: potency means the concentration at half of the fitted maximal effect)
Summary of the method: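 Cells of the C3RL4 line were seeded, incubated overnight, then dosed with compounds in DMSO followed immediately by retinol (1 uM final). Six hours later luciferase detection reagent went in; signal was measured after 30 min at RT.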

[12] = qHTS assay to identify small molecule agonists of the retinoic acid receptor (RAR) signaling pathway (AID 1159553); further: potency means the concentration at half of the fitted maximal effect
Summary of the method: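 Seed C3RL4 reporter cells at 1,000 per well and incubate overnight at 37 C. Add compounds in DMSO, incubate 6 hr. Add luciferase reagent, wait 30 min at room temperature, read luminescence.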

[13] = biological target: Retinoic acid receptor RXR-alpha (Homo sapiens) (UniProt P19793); assay: qHTS assay to identify small molecule agonists of the RXR signaling pathway (AID 1159527; calls by dose curve; further: nearly all actives have a fitted effect of over 35% in size)
Summary of the method: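 Read-out: beta-lactamase FRET ratio (405 nm excitation, 460 and 530 nm emission) after 2 hr substrate loading at room temperature. Cells were RXR-alpha-UAS-bla HEK 293T treated with compounds for 16 hr in 2% charcoal-stripped FBS medium.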

[14] = qHTS assay to identify small molecule antagonists of the estrogen related receptor (ERR) signaling pathway - cell viability counter screen (AID 1224818); further: series mostly up to about 46 µM
Summary of the method: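 ERR cells, 2,000/well; 6 h settle at 37 C/5% CO2; compound pin transfer (DMSO); 17.5 h at 37 C; CellTiter-Fluor, 30 min, fluorescence read.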

[15] = qHTS assay to identify small molecule antagonists of the estrogen related receptor signaling pathway with the pleiotropic PPARgamma coactivator (PGC) cell viability counter screen (AID 1224822;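 further: series mostly up to about 46 µM; viability read after 17.5 h compound exposure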)
Summary of the method: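 Multiplexed viability counter screen run in PGC/ERR cells treated with compounds for 17.5 h at 37 C; live-cell protease signal measured by CellTiter-Fluor fluorescence.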

Measured: Potency

Sequence of Retinoic acid receptor RXR-alpha (Homo sapiens) (P19793 whole entry, looked up): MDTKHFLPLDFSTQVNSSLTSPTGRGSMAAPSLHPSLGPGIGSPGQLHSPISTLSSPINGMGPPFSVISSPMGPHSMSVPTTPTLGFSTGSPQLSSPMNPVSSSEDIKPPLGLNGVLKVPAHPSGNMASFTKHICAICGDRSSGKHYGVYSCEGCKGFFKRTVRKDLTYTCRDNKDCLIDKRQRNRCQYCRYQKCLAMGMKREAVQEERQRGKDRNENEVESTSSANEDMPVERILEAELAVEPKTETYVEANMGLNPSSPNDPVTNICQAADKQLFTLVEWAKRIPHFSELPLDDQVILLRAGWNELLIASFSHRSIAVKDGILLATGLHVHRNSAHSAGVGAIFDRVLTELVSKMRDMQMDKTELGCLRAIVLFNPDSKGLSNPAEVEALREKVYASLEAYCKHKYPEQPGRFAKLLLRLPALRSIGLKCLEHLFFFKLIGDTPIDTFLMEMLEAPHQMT

Oc1ccc2c(c1)Cc1ccccc1-2
active: [12] 13.7 µM
not listed: [13] | [14] | [15]
inactive: all other assays above

COc1ccc(-c2cc(=S)ss2)cc1
active: [12] 26.6 µM
not listed: [8] | [13] | [14] | [15]
inactive: all other assays above

CC(C)N(C)C
not listed: [1] | [6] | [14] | [15]
inactive: all other assays above

CCCCCCC(CO)CCCC (centres undefined)
not listed: [8] | [14] | [15]
inactive: all other assays above

OCC(CO)n1cnc(-c2ccc(F)cc2)c1-c1ccnc(Oc2ccccc2)n1
not listed: [9] | [11] | [12] | [13] | [14] | [15]
inactive: all other assays above

CN1C(CSCC(F)(F)F)Nc2cc(Cl)c(S(N)(=O)=O)cc2S1(=O)=O (centres undefined)
not listed: [6] | [14] | [15]
inactive: all other assays above

CC(=O)N[C@@H](Cc1ccc(O)cc1)C(=O)O
not listed: [9] | [14] | [15]
inactive: all other assays above

Cc1ccc(N(CCO)CCO)cc1
not listed: [6] | [14] | [15]
inactive: all other assays above

CC(C)(C)C1(CCc2ccc(Cl)cc2)CO1 (centres undefined)
not listed: [8] | [11] | [12] | [14] | [15]
inactive: all other assays above

COc1ccc(-c2cc(C(F)F)nn2-c2ccc(S(N)(=O)=O)cc2)cc1F
not listed: [10] | [11] | [13] | [14] | [15]
inactive: all other assays above

CC(=O)OCC1=C(C(=O)O)N2C(=O)[C@@H](NC(=O)CSc3ccncc3)[C@H]2SC1
not listed: [8] | [9] | [14] | [15]
inactive: all other assays above

O=C(NS(=O)(=O)/C=C/c1ccccc1)c1ccc(F)cc1Cl
not listed: [12] | [13] | [14] | [15]
inactive: all other assays above

Cc1c(C2(c3cc(Br)c(O)c(Br)c3C)OS(=O)(=O)c3ccccc32)cc(Br)c(O)c1Br
active: [3] 37.7 µM | [5] 3.74 µM | [6] 5.93 µM | [10] 7.47 µM | [11] 13.3 µM
inactive: [1] | [2] | [4] | [8] | [9]

COc1ccc(/C=C/C(=O)c2ccc(OC)cc2OC)cc1
active: [12] 29.8 µM
not listed: [8] | [9] | [13] | [14] | [15]
inactive: all other assays above

CC(C)C(=O)OCCOc1ccccc1
not listed: [13] | [14] | [15]
inactive: all other assays above

COC(=O)Nc1nc2ccc(C(=O)C3CC3)cc2[nH]1
not listed: [1] | [12] | [13] | [14] | [15]
inactive: all other assays above

C[C@H](CS)C(=O)N1CCC[C@H]1C(=O)O
not listed: [1] | [9] | [11] | [12]
inactive: all other assays above

CC(=O)OCC(=O)[C@@]1(OC(C)=O)[C@@H](C)C[C@H]2[C@@H]3C[C@H](F)C4=CC(=O)C=C[C@]4(C)[C@@]3(F)[C@@H](O)C[C@@]21C
not listed: [12] | [13] | [14] | [15]
inactive: all other assays above

c1ccc(CCCc2ccncc2)cc1
active: [12] 68.6 µM
not listed: [1] | [13] | [14] | [15]
inactive: all other assays above

Nc1ccc(NC(=O)c2ccc(N)cc2)cc1
not listed: [1] | [9] | [12] | [13] | [14] | [15]
inactive: all other assays above

Nc1nc(-c2ccc([N+](=O)[O-])cc2)cs1
not listed: [9] | [12] | [14] | [15]
inactive: all other assays above

Cc1cccc(C)c1NC(=O)c1cc(S(N)(=O)=O)c(Cl)cc1O
not listed: [9] | [12] | [14] | [15]
inactive: all other assays above
